A selection: hits, their analogues and other compounds. The true share with any hit is near 1.7%.
CFTR F508del cor: CFTR F508del correction in bronchial cells; CFBE cells, YFP halide quenching; stimulated with forskolin plus potentiator P3; % fluorescence drop versus neutral controls; activity (quench increase), % at 7.58 µM; 350,000 tested, 0.36% active;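 active means mean added fluorescence quench of at least 8% versus neutral control, with both replicates also reaching 8%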;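 further: cells transiently co-express mutant CFTR-F508del with the halide-sensitive YFP; corrector assay measuring rescue of mutant channel to the surface after 24 h compound exposure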
Vif inh: HIV Vif inhibition; HEK293T cells, Vif self-association by quenched fluorescence, imaging, 24 h; inhibition, % at 7.49 µM; 340,000 tested, 0.35% active; AID 602346; in the data active means inhibition above about 50%, passing the limit was not always enough
FGF22 binding-1: FGF22 (human) thermal shift binding | activity (Tm shift, normalised), % at 9.99 µM | Q9HCT0 | 340,000 tested, 1.5% active | recombinant FGF22 thermal shift, SYPRO orange fluorescence; percent of sucrose octasulfate shift, DMSO zero;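 active means mean Tm shift, scaled 0 neutral to 100 positive control, at about 1.3% or above, every replicate too, limit read from the data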
Target sequence (Q9HCT0 whole entry, looked up): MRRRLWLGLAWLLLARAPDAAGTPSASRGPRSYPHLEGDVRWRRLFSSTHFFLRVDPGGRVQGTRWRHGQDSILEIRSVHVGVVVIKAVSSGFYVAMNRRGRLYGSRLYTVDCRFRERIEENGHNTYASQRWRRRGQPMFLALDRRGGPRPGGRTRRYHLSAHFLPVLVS
FGF22 binding-2: FGF22 (human) binding in thermal shift; shares compounds with FGF22 binding-1; thermal shift activity, °C (ΔTm) at 38 µM; recombinant FGF22 thermal shift, SYPRO orange fluorescence; 1,000 tested, 2% active;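 active means fitted rise in melting shift crosses a set limit at or below the top valid dose tested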
SYPRO no-protein: shows thermal shift signal without protein, FGF22 counter-screen; shares compounds with FGF22 binding-1; compound-only SYPRO orange thermal shift counter-screen, no protein; AC50, µM (titrated, usually from 38 µM); 1,000 tested, 2% active; AID 743019;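 active means rising signal whose fitted curve reaches the 0.54 level within the top valid dose, showing a melting point, actives reach about 13 µM in these data; inactive means the rest, including activity in the opposite direction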; further: value is where the raw curve crosses a fixed level and not half-maximal
Numbers stand for hits; i = inactive; nt = not tested or not shown; ! = a repeat was not active.

SMILES	CFTR F508del cor	Vif inh	FGF22 binding-1	FGF22 binding-2	SYPRO no-protein
CCCNC(=O)N1CC(=O)N2[C@H](CO)[C@@H](c3ccc(-c4cccc(C)c4)cc3)[C@@H]2C1	i	nt	2.2	i	i
Cc1cccc(NC(=O)c2ccc(-c3ccccc3[N+](=O)[O-])o2)c1	i	i	1.6	i	i
COc1cccc(N2C(=O)CC(NNC(=O)c3cccs3)C2=O)c1 (configuration not stated)	i	i	i	nt	nt
O=C(NC(=S)NCc1ccc(Cl)cc1)c1ccco1	i	i	i	nt	nt
C[C@H](CO)N1C[C@H](C)[C@@H](CN(C)Cc2ccc(Oc3ccccc3)cc2)Oc2c(NC(=O)c3nc4ccccc4s3)cccc2C1=O	i	nt	i	nt	nt
CC(=O)c1cccc(NC(=S)NCCC2=CCCCC2)c1	nt	i	nt	nt	nt
N#C[C@H]1[C@@H](c2ccc(C3=CCCCC3)cc2)[C@@H](CO)N1S(=O)(=O)c1ccccc1	i	nt	1.9	i	i
Cc1ccc(S(=O)(=O)Nc2ccc3c(c2)C(=O)N([C@H](C)CO)C[C@H](C)[C@H](CN(C)Cc2ccc4c(c2)OCO4)OCCCC[C@@H](C)O3)cc1	i	nt	i	nt	nt
Cc1cc(C)cc(N(CC(=O)NC2CCC(C)CC2)S(=O)(=O)c2c(C)noc2C)c1 (configuration not stated)	i	i	1.4	i	i
S=c1[nH]c2cc3ccccc3cc2[nH]1	i	i	2.1	i	i
CCOc1ccc(S(=O)(=O)Nc2ccc(C(=O)NNC(=O)c3ccncc3)cc2)cc1	i	i	i	nt	nt
CC(C)N(C[C@H]1N[C@H](CO)[C@H]1c1ccccc1)S(=O)(=O)c1ccccc1	i	nt	1.4	i	i
CCCC#Cc1cnc2c(c1)C(=O)N([C@H](C)CO)C[C@@H](C)[C@H](CN(C)C(=O)C1CCC1)O2	i	nt	i	nt	nt
CC(C)(C)[S@@](=O)N1Cc2cc(C(=O)NCc3ccccc3F)nc(-c3cccc(-c4ccncc4)c3)c2[C@H]1CCO	i	nt	1.9	i	i
C[C@H](NC(=O)C[C@@H]1CC[C@@H]2[C@H](COC[C@@H](O)CN2C(=O)Nc2cccc(Cl)c2)O1)c1ccccc1	i	nt	1.5	i	i
O=C(Nc1cccc(Cl)c1)N[C@@H]1CC[C@@H](CCNC(=O)C2CCCCC2)O[C@H]1CO	i	nt	i	nt	nt
Cc1ccc(S(=O)(=O)Nc2ccc3c(c2)C(=O)N([C@H](C)CO)C[C@H](C)[C@@H](CN(C)Cc2ccc4c(c2)OCO4)O3)cc1	i	nt	i	nt	nt
CCCNC(=O)N1C[C@@H](O)COC[C@@H]2O[C@@H](CC(=O)NCc3ccc(Cl)c(Cl)c3)CC[C@H]21	i	nt	i	nt	nt
C[C@@H]1CCCCO[C@@H](CN(C)C(=O)Nc2ccccc2)[C@H](C)CN([C@@H](C)CO)C(=O)c2cc(NC(=O)NC3CCCCC3)ccc2O1	i	nt	nt	nt	nt
O=C(Nc1cccc(C(F)(F)F)c1)c1cccc(NS(=O)(=O)c2ccc(O)c(C(=O)O)c2)c1	i	i	1.7	i	i
CC1(C(=O)NS(=O)(=O)c2ccc(Cl)cc2)CCN1C(=O)Cc1ccc(Cl)cc1Cl (configuration not stated)	i	i	1.5	i	i
O=C(C[C@@H]1C[C@@H]2c3cc(NC(=O)NC4CCCC4)ccc3O[C@@H]2[C@H](CO)O1)NCCc1ccccc1	i	nt	i	nt	nt
C[C@H](CO)N1C[C@H](C)[C@@H](CN(C)C(=O)Nc2cccc3ccccc23)Oc2ccc(NS(=O)(=O)c3ccc(F)cc3)cc2CC1=O	i	nt	i	nt	nt
CCOC(=O)C1CCCN(C(=O)/C=C/c2ccc(Cl)cc2)C1 (configuration not stated)	i	i	i	nt	nt
CCOc1ccc(C2NC(=O)Cc3cc(OC)c(OC)cc32)cc1 (configuration not stated)	i	i	i	nt	nt
Cc1noc(C)c1NC(=O)N(C)C[C@H]1OCCCC[C@@H](C)Oc2ccc(NC(=O)NC3CCCCC3)cc2C(=O)N([C@H](C)CO)C[C@@H]1C	i	nt	i	nt	nt
Cc1ccc[n+](Cc2ccc([N+](=O)[O-])cc2)c1	i	i	i	nt	nt
COc1ccccc1NC(=O)c1ccc(NC(=O)c2ccc(=O)[nH]c2)cc1	i	i	1.9	i	i
COc1cccc(S(=O)(=O)N(C)C[C@@H]2Oc3ncc(C#CC(C)(C)O)cc3C(=O)N([C@H](C)CO)C[C@@H]2C)c1	i	nt	i	nt	nt
